Screening results deposited in PubChem BioAssay by several laboratories.
Hits are enriched below; roughly 1.8% of the tested compounds scored in any of these assays.
NALP1 inh: inhibitors of NALP1 inflammasome in yeast; S. cerevisiae NALP1/ASC/caspase-1 growth, X-gal OD620, 72 h; inhibition, % at 10 µM; hit rate 0.61% among 280,000; AID 2071; in the data active = inhibition mostly above about 24%, no sharp cut-off; inactive = mostly below about 32%
PolyA inhibitor: blocks polyadenylation in yeast reporter cells; activity score, % at 12 µM; AID 1875; S. cerevisiae SKY197-pL101 polyadenylation reporter, beta-gal luminescence; efflux-impaired pdr1/pdr3 knockout yeast; score 100 = 6 SD above DMSO; hit rate 0.02% among 300,000;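 active = lowest replicate activity score at least 50, where 100 means six control SD above control mean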;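 note: yeast exposed to compound for 9 h at 30 °C; higher score means more reporter readthrough which indicates perturbed polyadenylation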
Mot1-301 SUMO: blocks SUMOylation pathway, rescuing yeast Mot1-301 growth. S. cerevisiae Mot1-301 growth rescue, ATP luminescence, 38.5C; percent above DMSO median, 100 means doubled. growth rescue, % at 18.8 µM. hit rate 1% among 320,000;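 active = every valid replicate shows activation above 250% relative to neutral control wells; inactive = the rest, any valid replicate at or below 250%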
NLRP3 yeast inh: inhibitors of NALP3 inflammasome in yeast; AID 2825; Yeast reconstituted NLRP3/ASC/caspase-1, beta-gal luminescence, 24 h; hit rate 0.39% among 330,000; inhibition, % at 10 µM;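 active = inhibition of 50% or more; inactive = inhibition below 50%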
Mot1 SUMO dose: yeast SUMO pathway inhibition in dose response. shares compounds with Mot1-301 SUMO. S. cerevisiae Mot1-301 galactose growth, ATP luminescence, 24 h; -100 = growth of slx-deleted rescue strain. growth activity, percent, % at 42 µM. 2,300 tested, under 10 active;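 active = Signal drops as the depositor expects, and the fitted half-maximal dose is no more than ten times the top valid tested dose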;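 note: more negative values mean stronger growth rescue toward the control strain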
NALP3 yeast conf: confirmation of NALP3 inhibitors in yeast | shares compounds with NLRP3 yeast inh | AID 435006 | yeast expressing human NALP3, luminescence | inhibition, % at 10 µM | hit rate 81% among 1,300; in the data active = inhibition above about 48%
Casp1 ASC ctr: counter-screen for NALP3 inhibitors: yeast caspase-1-ASC. yeast expressing Caspase-1-ASC, luminescence counter screen. hit rate 66% among 1,000. inhibition, % at 10 µM. AID 488784. shares compounds with NLRP3 yeast inh
NALP3 yeast rt: yeast NALP3 inhibition, confirmed on retest; shares compounds with NLRP3 yeast inh; yeast expressing human NALP3, luminescence read-out; hit rate 53% among 1,000; AID 488794; inhibition, % at 10 µM
Large screens that a line does not name were inactive (follow-up assays come after a bar, where shown); ! = a repeat was not active. Cut-off read from the data, not from the text of the source, unless noted: active = inhibition above about 50%; inactive = the rest.

Cc1ccc(-c2nc(CNC(=O)c3cc(C)on3)cs2)cc1	NLRP3 yeast inh 65.6 | NALP3 yeast conf 74.8 | Casp1 ASC ctr 68.2 | NALP3 yeast rt 53.6
CCOc1ccc(Cl)cc1S(=O)(=O)N1CCC(C(=O)NCc2cccnc2)CC1	Mot1-301 SUMO 366 | Mot1 SUMO dose inactive
C=C(C)Cn1c(SCC(=O)N/N=C/c2ccccc2OCC(=O)O)nnc1-c1ccc(Br)cc1	Mot1-301 SUMO 572 (no result: NALP1 inh) | Mot1 SUMO dose inactive
CC1(C)CC(=O)C(C=NCCN2CCN(CC(=O)Nc3ccc(Cl)cc3)CC2)=C(O)C1	none
CC(/C=N/NC(=O)c1ccncc1)=C\c1ccccc1	none
Nc1nc(-c2ccc(-c3ccccc3)cc2)cs1	none
Cc1ccc(C(=O)Cn2cnc3ccccc3c2=O)cc1C	NLRP3 yeast inh 63 | NALP3 yeast conf 78 | Casp1 ASC ctr 55 | NALP3 yeast rt 54
COC(=O)COc1ccc2c(=O)c(-c3ccccc3)coc2c1	none
Cc1ccc(C(=O)Nc2scc(-c3ccccc3)c2C(=O)O)cc1	NLRP3 yeast inh 78.5 (no result: NALP1 inh) | NALP3 yeast conf 77.8 | Casp1 ASC ctr 86.3 | NALP3 yeast rt 82.2
COC(=O)CN(c1ccccc1F)S(=O)(=O)c1ccc(C)cc1	none
CC(C)NC(=O)[C@]1(C)CCC[C@@]2(C)C3CC[C@@]4(C)C[C@]3(CCC21)CC4=O (stereo partly specified)	NLRP3 yeast inh 59 (no result: NALP1 inh, PolyA inhibitor) | NALP3 yeast conf inactive | Casp1 ASC ctr 53 | NALP3 yeast rt 53
C=CCNC(=O)CSc1nc2ccccc2c(=O)n1CCc1ccc(OC)c(OC)c1	none
Cc1cc(C)n(-c2ccc(C(=O)OC(C)C)cc2)n1	none
COc1ccc2c(c1)C1NC(=S)N[C@@](C)(O2)C1C(=O)Nc1ccccc1 (stereo partly specified)	none
COc1ccc2c(C(=O)CN3CCC(C)CC3)c[nH]c2c1	none
COc1c(O)c(=O)n2c3ccccc3c3ccnc1c32	NLRP3 yeast inh 76.9 (no result: NALP1 inh) | NALP3 yeast conf 85.1 | Casp1 ASC ctr 80.3 | NALP3 yeast rt 82.0
Cc1ccc(C)c(Sc2ccc(NC(=O)CCl)cc2)c1	NLRP3 yeast inh 81.1 (no result: NALP1 inh) | NALP3 yeast conf 81.2 | Casp1 ASC ctr 87.8 | NALP3 yeast rt 73.8
COC(=O)C12CCC3(SCCS3)C(C(=O)OC)(CCC13SCCS3)C2	Mot1-301 SUMO 523, NLRP3 yeast inh 58 | Mot1 SUMO dose inactive | NALP3 yeast conf inactive
CC(C)c1ccc(N=c2c([N+](=O)[O-])nn(-c3ccc4c(c3)OCCO4)n2O)cc1	none
COc1ccccc1NC(=O)c1nn(-c2cccc(C(F)(F)F)c2)ccc1=O	Mot1-301 SUMO active | Mot1 SUMO dose inactive
O=C(CSc1nccc(-c2cccs2)n1)Nc1ccc(Cl)cc1	none
Nc1nc2ccccc2cc1-c1cccs1	Mot1-301 SUMO 435, NLRP3 yeast inh 51 | Mot1 SUMO dose inactive | NALP3 yeast conf 69 | Casp1 ASC ctr 59 | NALP3 yeast rt 63
COc1cccc(CN(C)C(=O)CCc2nnc(-c3ccsc3)o2)c1	none
Cc1nn(Cc2ccc(Cl)cc2)c(C)c1NC(=O)CSc1n[nH]c(C)c1[N+](=O)[O-]	none
Cc1ccc(OCc2nc(-c3ccccn3)no2)cc1	NLRP3 yeast inh 56 | NALP3 yeast conf 70 | Casp1 ASC ctr 72 | NALP3 yeast rt 64
COc1ccc(-c2noc(CN3CCN(c4ccccc4F)CC3)n2)cc1OC	none
Cc1ccc(NC(=O)CN2CCN(CCN=CC3=C(O)CC(C)(C)CC3=O)CC2)cc1	Mot1-301 SUMO 985, NLRP3 yeast inh 55 | Mot1 SUMO dose inactive | NALP3 yeast conf 58 | Casp1 ASC ctr inactive | NALP3 yeast rt inactive
NCCOc1ccccc1-c1ccccc1	NLRP3 yeast inh 54.3 | NALP3 yeast conf 66.3 | Casp1 ASC ctr 56.5 | NALP3 yeast rt 50.3
Cc1ccc(OCCn2cnc(Cl)c2Cl)cc1	NLRP3 yeast inh 50 (no result: PolyA inhibitor) | NALP3 yeast conf 59
Cc1cc(C)c2c(=O)[nH]cnc2n1	Mot1-301 SUMO 997 | Mot1 SUMO dose inactive
S=C(NCCc1c[nH]c2ccccc12)NC1CCCC1	none
CCOC(=O)c1c(NC(=O)CC2SC(=NC)N(C)C2=O)sc(C)c1C (stereo unspecified)	NLRP3 yeast inh 59.8 | NALP3 yeast conf 59.1 | Casp1 ASC ctr 60.3 | NALP3 yeast rt inactive
CCOC(=O)c1nc(C)nc(Sc2n[nH]c(-c3ccc(C(C)(C)C)cc3)n2)c1C	none
Clc1ccc(SCc2cc(N3CCOCC3)nc(-c3ccccn3)n2)cc1	NLRP3 yeast inh 50.8 | NALP3 yeast conf 57.0 | Casp1 ASC ctr 55.4 | NALP3 yeast rt 53.6
CC1(C)[C@@H](O)CC[C@]2(C)C3C(O)C=C4[C@H]5C[C@@](C)(C(=O)O)CC[C@]5(C)CC[C@]4(C)[C@]3(C)CC[C@@H]12 (stereo partly specified)	NLRP3 yeast inh 60.1 (no result: NALP1 inh) | NALP3 yeast conf 70.3
N/C(=N\NC(=O)c1sccc1OCc1ccc(Cl)cc1Cl)c1ccccn1	Mot1-301 SUMO 529 | Mot1 SUMO dose inactive
COc1cc(C(C[N+](=O)[O-])c2c(N)n(C)c(=O)n(C)c2=O)ccc1O (stereo unspecified)	NLRP3 yeast inh 50 | NALP3 yeast conf inactive
O=C(CSc1n[nH]c(=O)[nH]c1=O)N/N=C/C=C/c1ccccc1	none (no result: NALP1 inh, Mot1-301 SUMO)
CC(=O)NC(=S)Nc1cccc([N+](=O)[O-])c1	none
C/C=C\C=C/C(=O)Nc1cccc(C2=NOC3(C2)C[C@@H](C(N)=O)N(C(=O)c2ccccc2)C3)c1 (stereo partly specified)	Mot1-301 SUMO 433 | Mot1 SUMO dose inactive
CCc1ccc(NC(=O)C2CCN(C(=O)[C@@H]3Cc4ccccc4CN3)CC2)cc1	none
C=CCSc1nsc(NC(=O)Nc2ccc(F)cc2)n1	NLRP3 yeast inh 56 | NALP3 yeast conf 78 | Casp1 ASC ctr 79 | NALP3 yeast rt 82
O=c1c2ccccc2nc(-c2ccc(Cl)c(Cl)c2)n1O	NLRP3 yeast inh 64.5 | NALP3 yeast conf inactive | Casp1 ASC ctr inactive | NALP3 yeast rt inactive
CCOc1ccc(-n2c(C)cc(/C=N/Nc3nc(C)cc(=O)[nH]3)c2C)cc1	none
Cc1ccc(-c2csc(NC(=O)CSc3nc(C)cs3)n2)cc1	Mot1-301 SUMO 541 | Mot1 SUMO dose inactive
CC(C)Oc1ccc2c(=O)c(-c3ccccc3)coc2c1	NLRP3 yeast inh 57.6 | NALP3 yeast conf 66.0 | Casp1 ASC ctr inactive | NALP3 yeast rt inactive
Cc1ccccc1NCC(=O)N/N=C/c1c[nH]c2ccccc12	none
COc1ccc(C(=O)CC(=O)Nc2ccc([N+](=O)[O-])cc2)cc1	NLRP3 yeast inh 67.0 | NALP3 yeast conf 74.8 | Casp1 ASC ctr 77.7 | NALP3 yeast rt 82.5
